# Results: PubChem BioAssay (Tox21)
# “And” between values parts separate entries of the source, which are not always exact repeats. Identical values can stand only once. Inconclusive results are not listed. Entries that show only a call come without a potency. The source made the active and inactive calls. Unless noted, calls come from the whole dose curve; as a rule, active = well fitted curve in the direction sought with a large enough effect in the repeat runs; inconclusive = weak or mixed curves; inactive = no such curve, though single readings can be large; an effect the other way counts as inactive or inconclusive.
# Columns and labels:
# [1] = target: Retinoic acid receptor RXR-alpha (Homo sapiens) (UniProt P19793); assay: qHTS assay to identify small molecule agonists of the RXR signaling pathway (AID 1159527; calls by dose curve; note: nearly all actives have a fitted effect of over 35% in size)
# In short: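 Fluorescence ratio readout (460 vs 530 nm) from GeneBLAzer RXR-alpha HEK 293T cells after 16 hr compound treatment; cells seeded 5 hr beforehand in low-serum, charcoal-stripped medium.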
# [2] = qHTS assay to identify small molecule antagonists of the retinoid acid receptor (RAR) signaling pathway - cell viability counter screen (AID 1159551); note: nearly all actives have a fitted effect of over 35% in size
# In short: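 In this counter screen, the RARE-luciferase line C3RL4 was exposed for 6 h at 37 C and 5% CO2 to compounds with retinol at 1 uM final. Cellular ATP, read by luminescence, served as the viability measure.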
# [3] = qHTS assay to identify small molecule antagonists of the retinoic acid receptor (RAR) signaling pathway (AID 1159552; note: nearly all actives have a fitted effect of over 50% in size)
# In short: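 Using a RARE-driven luciferase construct in C3RL4 cells, retinol at 1 uM final provided the agonist stimulus while compounds were co-applied. After 6 hours at 37 C, luminescence was recorded to flag inhibitors of retinol signaling.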
# [4] = qHTS assay to identify small molecule agonists of the retinoic acid receptor (RAR) signaling pathway (AID 1159553)
# In short: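 In this cell-based screen, 1,000 C3RL4 cells per well were cultured overnight, dosed with test chemicals in DMSO for 6 hr, and assessed for RARE luciferase luminescence.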
# [5] = qHTS assay to identify small molecule agonists of the RXR signaling pathway - cell viability counter screen (AID 1159529); note: potency is the fitted concentration of half-maximal effect; nearly all actives have a fitted effect of over 50% in size
# In short: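 Viability read-out for the RXR-alpha agonist qHTS: luminescent CellTiter-Glo signal after 30 min at RT. HEK 293T bla reporter cells, 2% charcoal-stripped FBS, 16 hr compound incubation; tetraoctyl ammonium bromide as cytotoxic control.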
# Sequence of Retinoic acid receptor RXR-alpha (Homo sapiens) (P19793 whole entry, looked up): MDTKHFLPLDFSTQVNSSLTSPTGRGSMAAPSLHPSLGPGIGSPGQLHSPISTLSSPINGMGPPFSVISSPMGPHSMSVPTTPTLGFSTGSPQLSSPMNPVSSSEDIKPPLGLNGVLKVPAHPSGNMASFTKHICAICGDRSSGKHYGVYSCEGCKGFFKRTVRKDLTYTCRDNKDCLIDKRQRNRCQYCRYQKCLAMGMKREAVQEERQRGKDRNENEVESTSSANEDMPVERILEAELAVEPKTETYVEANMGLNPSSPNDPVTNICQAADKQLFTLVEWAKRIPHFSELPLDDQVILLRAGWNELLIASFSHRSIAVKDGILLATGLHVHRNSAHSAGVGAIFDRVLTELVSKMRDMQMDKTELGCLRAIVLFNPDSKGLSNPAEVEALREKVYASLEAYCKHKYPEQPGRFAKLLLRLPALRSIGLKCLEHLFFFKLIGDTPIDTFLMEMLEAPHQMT
compound,measurement,setting,value
COc1ccc(CN2CCNCC2)c(OC)c1OC,Potency,[1],inactive
same,Potency,[2],inactive
same,Potency,[3],inactive
same,Potency,[4],inactive
CCN[C@@H](C)Cc1ccccc1,Potency,[1],inactive
same,Potency,[2],inactive
same,Potency,[4],inactive
CC(C)(C)c1cc(O)ccc1O,Potency,[5],21.9 µM (active) and 24.5 µM (active)
same,Potency,[3],inactive
same,Potency,[4],inactive
C=CC=O,Potency,[1],inactive
same,Potency,[2],inactive
same,Potency,[3],inactive
same,Potency,[4],inactive
CCN(CC)C1CCCCC1,Potency,[1],inactive
same,Potency,[2],inactive
same,Potency,[4],inactive
BrCC1CO1 (configuration not stated),Potency,[1],inactive
same,Potency,[2],inactive
same,Potency,[3],inactive
same,Potency,[4],inactive
CCC(C)(C#N)N=NC(C)(C#N)CC (configuration not stated),Potency,[1],inactive
same,Potency,[2],inactive
same,Potency,[4],inactive
CCCOC(=O)Cc1ccc(OCC(=O)N(CC)CC)c(OC)c1,Potency,[1],inactive
same,Potency,[2],inactive
same,Potency,[3],inactive
same,Potency,[4],inactive
CCN(CCO)CCn1c(Cc2ccccc2)nc2c1c(=O)n(C)c(=O)n2C,Potency,[1],inactive
same,Potency,[2],inactive
same,Potency,[4],inactive
CC(=O)OCC1=C(C(=O)O)N2C(=O)[C@@H](N)[C@H]2SC1,activation,[1],-0.797% [at 15.8 µM] (inactive)
same,"activity change, negative = cytotoxicity",[2],0.328% [at 19 µM] (inactive)
same,"activity, negative = inhibition",[3],-17.1% [at 19 µM] (inactive)
same,Potency,[4],inactive
CC(C)(C)C(=O)Cl,Potency,[1],inactive
same,Potency,[2],inactive
same,Potency,[4],inactive
O=c1[nH]c2ccccc2o1,Potency,[1],inactive
same,Potency,[2],inactive
same,Potency,[3],inactive
same,Potency,[4],inactive
